The list is not random: actives were taken first. Their share in the collection is about 3.9%.
Cardio protect: cardioprotection against H2O2-induced cell death, primary screen, uHTS, H9c2 cells, ATPLite luminescence; H9c2 cardiomyocytes, H2O2 injury protection, 2 h; protection from H2O2 cell death, % at 20 µM; 360,000 tested, 0.63% active; AID 588492, 2011;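 active = compounds giving at least 50% protection of heart cells from peroxide-induced death in the single-dose screen, raw or plate-pattern-corrected value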;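 also: 0% = DMSO wells with peroxide and 100% = DMSO wells without peroxide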
NTR1 agonist: agonists of human NTR1, primary screen, imaging, U2OS cells, beta-arrestin-GFP, high content | Neurotensin receptor type 1 (Homo sapiens), P30989 | NTR1-U2OS beta-arrestin-GFP spot imaging, agonist mode | activation, % at 20 µM | 330,000 tested, 0.17% active | AID 493036, 2011;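 active = activation at or above 40% of the spot to cytoplasm intensity ratio, with at least 20 cells analyzed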;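 also: 0% = DMSO without peptide and 100% = 100 nM NTR1 peptide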
Target sequence (P30989 whole entry, looked up): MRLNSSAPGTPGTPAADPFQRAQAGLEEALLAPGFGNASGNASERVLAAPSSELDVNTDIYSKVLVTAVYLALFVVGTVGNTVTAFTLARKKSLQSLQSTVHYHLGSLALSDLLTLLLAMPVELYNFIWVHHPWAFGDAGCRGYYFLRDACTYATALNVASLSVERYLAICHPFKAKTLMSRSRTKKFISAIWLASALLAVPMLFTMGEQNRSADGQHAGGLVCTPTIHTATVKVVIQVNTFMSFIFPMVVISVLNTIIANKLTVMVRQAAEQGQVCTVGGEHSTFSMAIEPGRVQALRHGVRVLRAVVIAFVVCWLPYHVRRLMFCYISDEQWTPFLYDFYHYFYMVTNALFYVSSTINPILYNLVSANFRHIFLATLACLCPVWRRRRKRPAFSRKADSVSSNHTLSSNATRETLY
UBC9 SUMO inh: inhibitors of in vitro SUMOylation cascade, primary screen, biochemical, HTRF, uHTS; SUMO-conjugating enzyme UBC9 (Homo sapiens), P63279; HTRF SUMOylation assay, SAE1/SAE2 + UBC9; inhibition, % at 35 µM; 290,000 tested, 0.36% active; in the data active = inhibition above about 50%, passing the limit was not always enough
Target sequence (P63279 whole entry, looked up): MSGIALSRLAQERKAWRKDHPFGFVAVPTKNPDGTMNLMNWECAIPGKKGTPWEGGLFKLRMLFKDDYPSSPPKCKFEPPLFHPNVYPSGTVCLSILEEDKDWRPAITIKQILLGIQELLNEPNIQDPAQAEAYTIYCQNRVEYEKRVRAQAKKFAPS
ALR inh: inhibitors of human ALR sulfhydryl oxidase, primary screen, biochemical, H2O2 detection, HRP-luminol luminescence, single point | 290,000 tested, 3.8% active | purified ALR, DTT oxidation | AID 485317, 2010 | inhibition, % (no concentration beside the values) | FAD-linked sulfhydryl oxidase ALR (Homo sapiens), P55789;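 active = mean replicate inhibition above about 79%, with every replicate also reaching it, limit read from the data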
* marks the source's active call; other numbers are inactive results; u = inconclusive; x = no result given.

SMILES	Cardio protect	NTR1 agonist	UBC9 SUMO inh	ALR inh
COc1cc(/C=C/C(=O)OCC(=O)Nc2c(C)n(C)n(-c3ccccc3)c2=O)ccc1O	2.6	-0.6	10.6	99.2*
CC(=O)Nc1ccc(S(=O)(=O)Nc2nc(C)nc3sc4c(c23)CCC4)cc1	5.5	-0.7	14.5	x
Cc1ccc(NC(=S)NNc2ncc(C(F)(F)F)cc2Cl)cc1	-6.0	2.8	-0.2	-8.9
Cn1c(=O)c2c(nc(NCCCO)n2C/C=C/c2ccccc2)n(C)c1=O	62.5*	1.0	13.5	-7.2
CCCNC(=O)COCc1cc(-c2ccc3c(c2)OCO3)on1	-0.8	0.6	-5.9	-4.2
CC(=O)Nc1ccc(NC(=O)C(C)OC(=O)c2ccc3c(c2)OCCO3)cc1 (stereo not given)	-0.7	0.9	-3.2	x
CN(C)c1ccc(N=Nc2ccc(S(=O)(=O)O)cc2)c2ccccc12	2.9	-0.2	48.7	98.8*
CCOC(=O)C1=C(C)N=c2sc(=C(C)C)c(=O)n2C1c1ccc(N(C)C)cc1 (stereo not given)	25.5	4.7	x	29.6
CC(NC(=O)CS(=O)(=O)c1ccccc1)c1ccccc1 (stereo not given)	-1.2	-0.5	1.9	-2.0
O=C(N/N=C/c1cccnc1)c1ccccc1Cl	-12.3	0.4	12.6	-7.6
O=C1NC(c2ccccc2Cl)=N/C1=C/c1ccco1	5.7	1.5	13.5	-11.9
Cc1cccc(C)c1NC(=O)N1C2CCCC1CC(NC(=O)C(C)(C)C)C2 (stereo not given)	-1.7	-0.5	0.2	2.3
COC(=O)Cc1n[nH]c(=O)c2ccccc12	59.2*	-0.4	14.7	-3.7
CCCS(=O)(=O)c1c(S(=O)(=O)CCC)c2c(C)cccn2c1C(=O)N/N=C/c1cc(O)cc(O)c1	53.4*	3.7	-2.2	66.2
CC(=O)Nc1nc(C)c(-c2csc(Nc3ccccn3)n2)s1	14.4	15.9	12.6	u
Cc1cccc(/C=N/n2c(-c3ccncc3)n[nH]c2=S)c1	-5.3	-2.3	7.3	32.2
CCc1nc2ccc(C(=O)Nc3cc(-c4ccccc4)ccc3OC)cn2c1N(C)Cc1nccs1	75.3*	x	x	x
O=c1[nH]c(SCc2nc3c(cnn3-c3ccccc3)c(=O)[nH]2)nc2ccccc12	52.7*	x	12.1	x
COCCn1nnnc1C(CC(C)C)N1CCN(c2ccccc2)CC1 (stereo not given)	1.3	2.9	14.4	93.3*
C=CCC[C@H](Cc1ccc(F)cc1)C(=O)O[C@H](CNC(=O)[C@@H](CC=C)CC(=O)N(CCO)Cc1ccccc1)c1ccccc1	-2.5	18.2	x	0.7
CC(C)(C)C(=O)/C=C/Nc1ccccc1O	-12.9	1.0	1.0	98.9*
COc1cccc(NC(=O)CSc2ccccn2)c1	1.6	0.4	18.5	89.9*
Cc1cc(NC(=O)CSc2c3c(nc4ccccc24)CCC3)no1	6.0	1.1	19.3	97.9*
CCc1ccc(-c2nc(CSCC(=O)NC3CC3)c(C)o2)cc1	-6.9	0.1	9.3	70.1
O=C(N/N=C/c1cc([N+](=O)[O-])ccc1O)c1cc(-c2ccccc2)nc2ccccc12	17.0	0.5	-52.5	-3.0
SMILES	Cardio protect	NTR1 agonist	UBC9 SUMO inh	ALR inh
Cc1ccc(C(=O)N/N=C\c2ccc(-c3ccc(Cl)cc3)o2)cn1	59.9*	2.8	9.5	-0.4
CCN(CC)CCCNC(=O)c1ccc2c3n(nc2c1)-c1ccc(Cl)cc1CO3	0.1	0.9	x	99.2*
CC12CCC(C(=O)N3CCN(c4ccccc4)CC3)(CC1=O)C2(C)C (stereo not given)	x	-1.5	28.0	98.9*
O=c1[nH]c(N/N=C/c2ccc(O)cc2)nc2ccccc12	17.0	-0.8	13.0	94.7*
N#CC(C#N)=Cc1ccc(-c2ccc(S(=O)(=O)N=C(N)N)cc2)o1	5.9	-1.6	8.4	-6.0
O=C1c2ccccc2NC(c2ccccc2O)N1O (stereo not given)	52.5*	-0.3	-8.1	91.1*
Cc1cc(C)cc(NC(=O)CSc2nc(=O)n(CCN3CCOCC3)c3c2CCCC3)c1	1.6	-0.2	x	-17.6
O=Nc1c(O)[nH]c2ccc(F)cc12	-2.6	-0.3	9.0	-3.4
Cc1nc(SCc2cccnc2)[nH]c(=O)c1C	14.5	-0.6	-0.5	98.6*
CC(=O)Nc1ccc(SCCN2CC[C@@H](C)CCC2=O)cc1	7.1	-1.0	x	98.8*
O=C(CSc1ccccc1)Nc1ccccc1C(=O)O	3.0	-0.5	-7.0	35.0
CC(=O)OC[C@@H]1CN(Cc2ccccc2)C[C@H](n2cnc3c(N4CCN(c5ccccc5)CC4)ncnc32)O1	18.2	x	x	x
Cc1cccc(NC(=O)CN(C2=NC3CS(=O)(=O)CC3S2)c2ccccc2F)c1 (stereo not given)	8.3	-1.5	23.7	98.6*
O=C(Nc1cccc(-c2nn[nH]n2)c1)c1csc2c1CCCC2	1.4	1.0	17.4	98.8*
CC(C)C(NC(=O)C(c1ccccc1)c1ccccc1)c1nc2ccccc2[nH]1 (stereo not given)	-28.2	2.0	-6.4	-6.2
O=C1OCC(O)=C1Cc1ccccc1	2.9	x	x	x
Oc1ccc(C=Nc2cccc3ccccc23)c(O)c1	-4.8	1.0	69.8	-21.7
COc1ccc(CNC(=O)CSc2ncnc3ccccc23)cc1OC	21.4	0.6	-1.6	88.7*
CCc1cc2c3c(c1)C(C)CC(C)(C)N3C(=O)/C2=C1\SC(=O)NC1=O (stereo not given)	-3.9	4.2	41.6	96.6*
Cc1ccc(CNC(=O)CS(=O)Cc2nc(-c3ccccc3C)oc2C)cc1 (stereo not given)	1.8	0.2	6.8	26.3
O=C(CSc1nc(=O)n(CCCN2CCOCC2)c2c1CCC2)Nc1ccc(F)cc1	-11.2	-0.5	x	97.7*
O=C(CCCc1ccccn1)c1ccccc1	-1.8	x	x	x
COc1cccc(C(=O)CSc2nnc(-c3cc(OC)c(OC)c(OC)c3)o2)c1	58.0*	-0.2	-15.0	10.9
NCCc1nnc(SCC(=O)Nc2ccc(Br)cc2)o1	6.6	-0.3	-10.6	98.2*
CC(=O)Nc1ccc(N=NN2CCOCC2)cc1	-0.6	-0.2	14.3	10.9
O=C(O)CCC(=O)c1ccc2c(c1)OCCO2	-1.6	2.9	0.6	38.8
CC(NC(=O)CSc1nc(=O)cc(N)n1-c1ccccc1)c1ccccc1 (stereo not given)	7.4	2.5	-13.0	4.4
O=C(Cc1ccc(F)cc1)N1CCN=C1SCc1ccc([N+](=O)[O-])cc1	-3.8	2.5	-2.1	98.5*
CC1=C(C(=O)OCCOC(C)C)C(c2cccnc2)C2=C(CCCC2=O)N1 (stereo not given)	-19.0	0.9	11.0	-11.6
